Compounds with a hit are over-represented: about 1.7% of the library has one in this group of screens.
Mtb bLac sens = beta-lactam sensitization of Mtb H37Rv | M. tuberculosis H37Rv growth with meropenem, percent inhibition | inhibition, % at 25 µM | hit rate 0.27% among 330,000; call rule not given here;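 also: growth measured after seven days incubation then overnight dye step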
CCHF vOTU inh = blocks the CCHF virus ovarian tumor domain protease. CCHFV vOTU protease, Pep-AMC fluorescence. inhibition, % at 11.5 µM. hit rate 0.55% among 370,000; in the data active = inhibition above about 30%
PfHsp40 yeast = compounds rescuing yeast from Plasmodium falciparum HSP40 toxicity; S. cerevisiae expressing PfHsp40, growth rescue, ATP luminescence; growth rescue, % at 12.5 µM; AID 504582; hit rate 0.68% among 340,000; in the data active = growth rescue above about 28%, passing the limit was not always enough;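 also: yeast W303a lacking pdr1 and pdr3 grown in galactose medium; growth measured after three days at 30 °C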
Mtb hypoxia rep = reduces hypoxia-regulated biosensor signal in M. tuberculosis; AID 1159583; fluorescence inhibition, % (test concentration not listed); hit rate 0.1% among 300,000; M. tuberculosis hypoxia-regulated fluorescent reporter, fluorescence; in the data active = fluorescence inhibition mostly above about 23%, no sharp cut-off; inactive = mostly below about 17%
RecA intein inh = blocks M. tuberculosis RecA intein splicing. P9WHJ3. cell-free RecA intein splicing, fluorescence. inhibition, % (no concentration beside the values). hit rate 0.75% among 290,000. AID 2221; in the data active = inhibition above about 30%
Target sequence (P9WHJ3 whole entry, looked up): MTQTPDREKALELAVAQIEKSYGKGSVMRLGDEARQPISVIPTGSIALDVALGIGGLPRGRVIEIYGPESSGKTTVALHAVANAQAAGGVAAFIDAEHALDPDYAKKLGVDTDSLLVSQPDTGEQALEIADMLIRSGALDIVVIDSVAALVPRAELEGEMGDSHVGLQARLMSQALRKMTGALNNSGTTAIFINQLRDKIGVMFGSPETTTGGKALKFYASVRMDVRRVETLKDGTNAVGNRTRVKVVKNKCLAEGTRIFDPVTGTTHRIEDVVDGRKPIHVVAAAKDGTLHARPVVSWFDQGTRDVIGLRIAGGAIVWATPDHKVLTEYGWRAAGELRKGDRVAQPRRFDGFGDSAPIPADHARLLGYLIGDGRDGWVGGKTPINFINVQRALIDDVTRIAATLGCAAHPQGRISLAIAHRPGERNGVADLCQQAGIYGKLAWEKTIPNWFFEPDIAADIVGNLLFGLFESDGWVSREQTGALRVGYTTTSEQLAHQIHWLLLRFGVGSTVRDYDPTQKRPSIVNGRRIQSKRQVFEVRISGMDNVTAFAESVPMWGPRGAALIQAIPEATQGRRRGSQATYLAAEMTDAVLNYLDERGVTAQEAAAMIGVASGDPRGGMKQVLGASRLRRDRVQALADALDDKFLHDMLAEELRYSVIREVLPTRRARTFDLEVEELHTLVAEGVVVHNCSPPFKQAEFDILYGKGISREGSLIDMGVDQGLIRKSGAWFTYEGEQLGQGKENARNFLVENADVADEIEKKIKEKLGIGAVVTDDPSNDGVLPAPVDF
Numbers stand for hits; - = inactive; . = no result given.

SMILES	Mtb bLac sens	CCHF vOTU inh	PfHsp40 yeast	Mtb hypoxia rep	RecA intein inh
Cc1ccc(CNC(=O)c2ccc(Cn3nc(C)c(Cl)c3C)o2)cc1	-	-	153.5	-	-
CC1CCCCC1Nc1nc2ccc(Cl)cc2n2cnnc12 (stereo unspecified)	-	-	27	-	-
CCN(c1ccccc1)S(=O)(=O)c1ccc(NC(=O)c2nc(S(C)(=O)=O)ncc2Cl)cc1	-	.	-	.	-
COc1ccc(Cl)cc1NC(=O)CC(C)=NNC(=O)Cc1ccccc1	.	.	.	-	.
Cc1ccc(-c2[nH]c3cc(C(N)=O)ccc3c(=O)c2O)cc1	-	-	44.2	.	-
CC(C)C(CO)NC(=O)c1ccc2c3n(nc2c1)-c1ccc(Cl)cc1CO3 (stereo unspecified)	.	.	.	-	.
O=c1[nH]c(CN2CCN(c3ccc(O)cc3)CC2)nc2scc(-c3ccc(Cl)cc3)c12	-	-	-	-	-
O=C(O)c1ccc(NN=C2CCCc3ccccc32)cc1	.	.	.	-	.
COc1cc2c(ccc3c4cc(OC)c(OC)cc4c[n+](C)c23)cc1O	.	-	126.9	.	.
CC(=O)Oc1c(I)cc(I)cc1C(=O)Nc1ccc(Cl)cc1	-	-	216.8	.	-
Cc1occc1C(=O)NC(C)C12CC3CC(CC(C3)C1)C2 (stereo unspecified)	-	-	105	-	-
CCOC(=O)c1cnc(Cc2ccccc2)[nH]c1=O	-	-	-	-	-
COC(=O)C1=NNC2(c3ccc(Cl)cc3)C(=O)N(c3ccc(Cl)cc3)C(=O)C12 (stereo unspecified)	-	-	45.2	-	-
CC(=NNc1cc(C)nc(NCc2ccccc2)n1)c1cccc([N+](=O)[O-])c1	.	.	.	-	.
O=P(Oc1ccccc1)(Oc1ccccc1)C(O)c1ccc(Cl)cc1 (stereo unspecified)	-	-	140	-	-
C=CCC[C@H](Cc1ccc(F)cc1)C(=O)OC[C@@H](Cc1c[nH]c2ccccc12)NC(=O)[C@@H](CC=C)CC(=O)NCCO	-	-	57	.	.
c1ccc(C(c2nnnn2Cc2ccco2)N2CCN(c3nc4ccccc4s3)CC2)cc1 (stereo unspecified)	-	-	-	-	-
CC1=NN(c2ccccc2)C(=O)C1=Cc1ccccc1	.	-	.	.	.
Cc1cccc(NN=C2COC(C)(C)CC2=O)c1	.	.	.	-	.
CC(=O)c1ccc2c(c1)C1C=CCC1C(C(=O)O)N2 (stereo unspecified)	.	50	-	-	.
Cn1c(-c2ccccc2)cc2ccccc21	-	-	-	-	-
CCCCc1c(C)c(C#N)c2nc3ccccc3n2c1NCCN(C)C	.	-	-	-	-
CN1C(=O)C(Cc2ccc3c(c2)OCO3)C(=O)N(C)C1=O	-	.	.	.	30
N#CCCN(C(=O)Nc1ccccc1)c1ccccc1	-	-	66	.	-
COCCCn1c(=C(C#N)C(=O)NCCOC)sc(=Cc2ccccc2OC(F)F)c1=O	.	.	.	-	.
SMILES	Mtb bLac sens	CCHF vOTU inh	PfHsp40 yeast	Mtb hypoxia rep	RecA intein inh
CCOC(=O)c1cnc(-n2nc(C)cc2C)nc1NCCc1ccccc1	-	-	65	.	-
CN1C(=O)C2(OCC(C)([N+](=O)[O-])CO2)c2ccccc21 (stereo unspecified)	-	-	-	-	-
CCNC(=S)NN=Cc1cccc(C)c1	.	.	.	-	.
CCCc1nc2ccccc2c(=O)n1N=Cc1ccc(O)cc1O	.	.	.	-	.
O=C(CSc1nc2ccc(Cl)cc2[nH]1)NCc1ccco1	-	-	-	.	-
Cc1nc2ccccc2c(=O)n1NC(=O)C=Cc1ccccc1Cl	.	.	.	-	.
CC1Oc2cc3c(-c4c(O)cc(O)c5c(O)c6c(cc45)OC(C)C(C)C6=O)c(O)cc(O)c3c(O)c2C(=O)C1C (stereo unspecified)	-	.	76.5	.	87.2
C#CCNC(=O)C1=CC(c2coc3ccccc3c2=O)CC(OCCCCO)O1 (stereo unspecified)	.	.	.	-	.
Cc1ccc(SCCNC(=S)Nc2ccc(C)c(C)c2)cc1	-	-	97	-	-
CCCCNc1c(-c2ccc(SC(C)CC)cc2)nc2ccccn12 (stereo unspecified)	-	-	209.2	.	-
COC(=O)C1=C(c2ccc(F)cc2OCc2ccccc2)CC2CCC1N2C(=O)NC1CC1 (stereo unspecified)	.	.	.	-	.
CSc1nc(O)c(Nc2cccc(Cl)c2)c(=O)[nH]1	-	-	-	.	76
CCOC(=O)c1cnc(-n2nc(C)cc2C)nc1Nc1ccc(OC)cc1	-	-	-	-	-
O=C(O)CCCCCN1C(=O)C(=Cc2ccncc2)SC1=S	.	.	.	-	.
CC(C)C1C(C#N)=C(N)Oc2n[nH]c(-c3ccccc3)c21 (stereo unspecified)	-	-	-	.	-
C[C@]12C=CC(=O)C=C1CC[C@@H]1[C@@H]2CC[C@]2(C)C(=O)CC[C@@H]12	.	-	48	.	.
CN(C)C=Nc1ncnc2c1cnn2-c1ccc(C(F)(F)F)cn1	.	.	.	-	.
O=C(OCC(=O)C12CC3CC(CC(C3)C1)C2)c1ccc(O)cc1	-	-	425	-	.
CCN1CCN(C2=C(NS(=O)(=O)c3ccc(C)cc3)C(=O)c3ccccc3C2=O)CC1	-	44	-	-	-
CC(C(=O)Nc1ccc2ccccc2c1)C1C[C@]1(C)C(NC(=O)c1cnccn1)c1ccccc1 (stereo partly specified)	.	.	.	-	.
O=C(NC(=S)N1CCN(c2ccc(C(F)(F)F)cc2[N+](=O)[O-])CC1)c1cccs1	-	-	122	-	-
Cc1ccc(C(=O)Nc2nc(-c3ccccn3)cs2)s1	-	-	58.9	-	.
CCOC(=O)c1ccc(N2C(=O)c3n[nH]c(C)c3C2c2ccco2)cc1 (stereo unspecified)	-	-	-	-	-
Cc1nc(-c2cccc(NC(=O)COc3ccc(Cl)cc3)c2)cs1	-	-	55.5	-	-
CCOc1cc(C=NO)ccc1OCc1ccc([N+](=O)[O-])cc1	.	.	.	-	.
CCOC(=O)C(=NNc1ccccc1Cl)N(C)C1CCS(=O)(=O)C1 (stereo unspecified)	.	.	.	-	.
Cc1ccc(S(=O)(=O)NCCOCCNS(=O)(=O)c2ccc(C)cc2)cc1	-	-	-	-	-
Cc1nn(C)c2ncc(C(=O)c3cc(F)ccc3O)cc12	-	-	-	.	-
CCN(CC)c1ccc(S(=O)(=O)N2CCOCC2)cc1NC(=O)CSc1nncn1C	-	34.6	-	-	.
Nn1cnnc1NN=Cc1ccc(Cl)c([N+](=O)[O-])c1	.	.	.	-	.
